Assay outcomes (PubChem BioAssay)
Most compounds without a hit are left out; they make up all but 19% or so of the library.
HT1080-NT tox = kills 2HG-producing HT-1080-NT fibrosarcoma cells | HT-1080-NT fibrosarcoma viability, CellTiter-Glo ATP luminescence, 48 h | Potency, µM (top dose mostly 46.1 µM), for the others: top-dose activity, negative = less viability, hits mostly cytotoxic | 360,000 compounds, 1.6% hits | AID 686970;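 also: NT is the 2HG producing partner of a matched IDH1 knockdown line; potency is read from the fitted curve at half-maximal effect; 0% = DMSO-treated cells and -100% = media-only wells without cells; nearly all actives have a fitted effect of over 55% in size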
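Fibrosarcoma NT cells, 750 per well in 5% FBS RPMI, were exposed to compound for 48 hours. Viability: CellTiter-Glo luminescence.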
IL1B secr inh = blocks inflammasome-driven IL-1 beta release. AID 743279. 360,000 compounds, 4.7% hits. activity change, % at 57.5 µM. THP-1 LPS/ATP IL-1B secretion, AlphaLISA, 16 h; stronger effect = lower value; in the data active = activity change below about -50%; inconclusive = mostly about -30% to -49%
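Secreted IL-1B measured by AlphaLISA bead assay after 16 h compound exposure of THP-1 cells; compounds (final up to 57.5 uM) added 1 h before LPS (250 ng/mL) and ATP (1.25 mM) stimulation; lower signal means less secretion.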
DT40 TDP1 CPT = growth inhibition of DT40 Tdp1-/-;hTDP1 cells with camptothecin (screen for TDP1 inhibitors); chicken DT40 Tdp1-/-;hTDP1 cells + 20 nM CPT, ATP luminescence, 48 h; Potency, µM (doses to about 46.2 µM), for inactives: top-dose activity change, negative = growth inhibition, usual class: inhibitors; 420,000 compounds, 12% hits; AID 686979; also: potency is read from the fitted curve at half-maximal effect; nearly all actives have a fitted effect of over 55% in size
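Chicken DT40 Tdp1-/- cells complemented with human TDP1, 400 cells/well, exposed to compounds plus 20 nM camptothecin for at least 48 h at 37 C; viability read as ATP content by CellTiter-Glo luminescence.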
HT1080 IDH1KD tx = kills HT-1080 cells with IDH1 knockdown. HT-1080 IDH1 knockdown viability, ATP luminescence, 48 h. 360,000 compounds, 2% hits. Potency, µM (top dose mostly 46.1 µM), without a hit: at the top dose activity, negative = toxicity, most hits filed as cytotoxic. AID 686971;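 also: potency is read from the fitted curve at half-maximal effect; 0% = DMSO wells and -100% = cell-free medium wells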
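% activity derives from luminescence (CellTiter-Glo), normalised to DMSO and no-cell wells. HT-1080-IDH1KD cells, 750/well, had 48 h compound exposure at 37 °C.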
TDP1 cell noCPT = qHTS for Inhibitors of human tyrosyl-DNA phosphodiesterase 1 (TDP1): qHTS in cells in absence of CPT; 420,000 compounds, 15% hits; AID 686978, 2013; DT40 Tdp1-/- hTDP1 cells, no CPT, ATP luminescence, 48 h; Potency, µM (top dose mostly 46.2 µM), without a hit: at the top dose activity change, negative = growth inhibition, actives largely listed as inhibitors; also: potency is read from the fitted curve at half-maximal effect; nearly all actives have a fitted effect of over 55% in size
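Growth of hTDP1-complemented DT40 Tdp1-knockout cells is measured by ATP luminescence after at least 48 hr compound exposure at 37 °C, with DMSO substituting for the 20 nM CPT used in the parallel screen.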
Active calls of the source: *; ? = inconclusive; . = no result shown. Unless noted, calls follow the shape of the dose curve; as a rule, active = well fitted curve in the direction sought with a large enough effect; inconclusive = small, poorly fitted or top-dose-only effect, or another doubt; inactive = no such curve, though single readings can be large; an effect the other way counts as inactive or inconclusive. Unless noted, % is scaled to controls: 0 for no effect and ±100 for the full control effect.

SMILES	HT1080-NT tox	IL1B secr inh	DT40 TDP1 CPT	HT1080 IDH1KD tx	TDP1 cell noCPT
Cc1ccc(S(=O)(=O)c2nc(-c3cccs3)oc2SCc2ccc(F)cc2)cc1	.	.	16µM*	.	10µM*
Cc1oc(-c2cccc(Cl)c2)nc1CN1CCC(C(=O)NC(C)C)CC1	.	.	-16%	.	-8%
Cc1ccc(-n2cc(S(=O)(=O)c3ccc(C)cc3)[nH]c2=O)cc1	-4%	4	-9%	-2%	-9%
COc1ccccc1OCc1ccc(C(=O)Nc2cc(OC)c(OC)c(OC)c2)o1	-2%	?	?	-16%	?
CCCc1ccc(OCC(=O)Nc2cc(S(=O)(=O)CC)ccc2O)cc1	?	10	4%	?	-2%
c1ccc(C(c2ccccc2)N2CCN(Cc3nnnn3C3CCCC3)CC2)cc1	-17%	-14	?	-24%	16µM*
OC(COc1ccc2ccccc2c1Br)Cn1ccnc1 (centres undefined)	-20%	-25	?	-23%	21µM*
CCC(C)NC(=O)CSc1ccc(NC(C)=O)cc1 (centres undefined)	6%	17	-10%	4%	0%
Cn1nc(CC(=O)Nc2ncc(Br)s2)c2ccccc2c1=O	-11%	15	10µM*	-4%	?
CCN(CC)S(=O)(=O)c1ccc(C)c(NC(=O)CSc2ncc(C(F)(F)F)cc2Cl)c1	0%	-13	?	-17%	23µM*
Cc1ccc(C)c(N(C(=O)c2snc(C(N)=O)c2N)C(C(=O)NCC2CCCO2)c2ccc(C)o2)c1 (centres undefined)	2%	-3	16µM*	7%	10µM*
Cc1ccccc1OCc1nnc(SCC(=O)Nc2ccc3nc(SCC(=O)NC(C)(C)C)sc3c2)n1C	-6%	-11	18µM*	-16%	?
COc1cccc(C(=O)N2N=C(c3ccccn3)CC2(O)C(F)(F)F)c1 (centres undefined)	?	123	21µM*	?	4.6µM*
Nn1c(-c2ccccc2)nc2cc(Cl)ccc2c1=O	-18%	27	26%	-2%	-18%
Cn1cnc([N+](=O)[O-])c1Sc1nc2ccccc2[nH]1	?	-97*	10µM*	18µM*	18µM*
CCc1nc2ccc(Cc3ccc4nc(CC)[nH]c4c3)cc2[nH]1	-19%	-10	13µM*	-1%	23µM*
COC(=O)/C=C/c1oc2ccccc2c1C	3%	7	-15%	2%	-19%
COC(=O)c1c(-c2cccs2)csc1NC(=O)COc1ccc(C(C)C)cc1	.	.	?	.	21µM*
O=c1oc2ccccc2c(NCCO)c1[N+](=O)[O-]	5%	13	-5%	6%	0%
Cc1ccc(CN2C(=O)C(=O)c3cc(Br)cc(C)c32)cc1	.	.	2.3µM*	.	1.5µM*
CC1CCN(S(=O)(=O)c2ccc3c(c2)c(=O)c(C(=O)NC(C)c2ccccc2)cn3C)CC1 (centres undefined)	.	.	?	.	23µM*
COc1ccc2nc(NC(=O)c3nc(S(=O)(=O)Cc4ccc(C)cc4)ncc3Cl)sc2c1	.	.	1.6µM*	.	2.3µM*
COc1cccc(N(CC(=O)N2CCN(C)CC2)S(=O)(=O)c2ccccc2)c1	-3%	9	0%	-2%	-2%
CCCc1cc(=O)[nH]c(SCC(=O)N2CCN(c3ccccc3OC)CC2)n1	.	.	-5%	.	-17%
COc1ccc(S(=O)(=O)N2CCCCC2)cc1NC(=O)CN(C)C1CCCCC1	-22%	-70*	?	-18%	?
CC(NC(=O)c1ccc(Cl)c(Cl)c1)c1ccc(-c2ccccc2)cc1 (centres undefined)	-2%	-6	?	4%	?
COc1ccccc1NC(=O)C1=C(C)Nc2ncnn2C1c1cccn1C (centres undefined)	.	.	0%	.	0%
CC(C)Cc1ccc(C(C)C(N)=Nc2ccc(O)cc2)cc1 (centres undefined)	?	.	26µM*	21µM*	16µM*
